# The supplement of paper PMC8728848
# Only a selection was taken, and the strongest signals are over-represented in it overall.
# Assays:
# Experiment in all cases: glycan array binding signal (z-score within array); higher = stronger binding
# Conditions in all cases: glycan notation: IUPAC condensed, linker removed
# [1] = biological target: Fuc(a1-2)Gal(b1-3)[Fuc(a1-4)]GlcNAc(b1-3)[Fuc(a1-3)[Gal(b1-4)]GlcNAc(b1-6)]Gal(b1-4)Glc
# Summary of the method: (§1)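 From the Consortium for Functional Glycomics database, 3228 arrays were curated, keeping only those whose protein sequence was available. Binding is given as a within-array Z-score averaged across arrays sharing a protein sequence and across linkers. Negative Z-scores can be read as non-binding.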
# [2] = biological target: Fuc(a1-2)Gal(b1-4)GlcNAc(b1-2)[Fuc(a1-2)Gal(b1-4)GlcNAc(b1-4)]Man(a1-3)[Fuc(a1-2)Gal(b1-4)GlcNAc(b1-2)Man(a1-6)]Man(b1-4)GlcNAc(b1-4)GlcNAc
# Summary of the method: as §1
# [3] = biological target: Fuc(a1-2)Gal(b1-4)GlcNAc(b1-3)GalNAc
# Summary of the method: as §1
# [4] = biological target: Fuc(a1-2)Gal(b1-4)[Fuc(a1-3)]GlcNAc(b1-3)GalNAc
# Summary of the method: as §1
# [5] = biological target: Fuc(a1-2)Gal6S(b1-3)GlcNAc
# Summary of the method: as §1
# [6] = biological target: Fuc(a1-2)[Gal(a1-3)]Gal(b1-3)GlcNAc(b1-6)GalNAc
# Summary of the method: as §1
# [7] = biological target: Fuc(a1-2)[Gal(a1-3)]Gal(b1-4)GlcNAc(b1-3)GalNAc
# Summary of the method: as §1
# [8] = biological target: Fuc(a1-2)[GalNAc(a1-3)]Gal(b1-3)GlcNAc(b1-6)GalNAc
# Summary of the method: as §1
# [9] = biological target: Fuc(a1-2)[GalNAc(a1-3)]Gal(b1-4)[Fuc(a1-3)]GlcNAc(b1-3)GalNAc
# Summary of the method: as §1
# [10] = biological target: Fuc(a1-3)GlcNAc
# Summary of the method: as §1
# [11] = biological target: Fuc(a1-3)[Gal(b1-4)]GlcNAc(b1-3)Gal(b1-4)[Fuc(a1-3)]GlcNAc
# Summary of the method: as §1
# [12] = biological target: Fuc(a1-3)[Gal(b1-4)]GlcNAc(b1-6)GalNAc
# Summary of the method: as §1
# [13] = biological target: Fuc(a1-3)[Gal(b1-4)]GlcNAc6S
# Summary of the method: as §1
# [14] = biological target: Gal(a1-3)Gal(b1-3)GlcNAc(b1-2)Man(a1-3)[Gal(a1-3)Gal(b1-3)GlcNAc(b1-2)Man(a1-6)]Man(b1-4)GlcNAc(b1-4)GlcNAc
# Summary of the method: as §1
# [15] = biological target: Gal(a1-3)Gal(b1-4)GlcNAc(b1-3)GalNAc
# Summary of the method: as §1
# [16] = biological target: Gal(a1-3)[Gal(a1-4)]Gal(b1-4)GlcNAc
# Summary of the method: as §1
# [17] = biological target: Gal(b1-2)Gal
# Summary of the method: as §1
# [18] = biological target: Gal(b1-3)Gal
# Summary of the method: as §1
# [19] = biological target: Gal(b1-3)Gal(b1-4)GlcNAc
# Summary of the method: as §1
# [20] = biological target: Gal(b1-3)GalNAc
# Summary of the method: as §1
# [21] = biological target: Gal(b1-3)GalNAc(b1-3)Gal
# Summary of the method: as §1
# [22] = biological target: Gal(b1-3)GalNAc(b1-4)Gal(b1-4)Glc
# Summary of the method: as §1
# [23] = biological target: Gal(b1-3)GalNAc(b1-4)[Neu5Ac(a2-3)]Gal(b1-4)Glc
# Summary of the method: as §1
# [24] = biological target: Gal(b1-3)[Neu5Ac(a2-6)]GalNAc
# Summary of the method: as §1
# [25] = biological target: Gal(b1-4)GlcNAc(b1-2)Man(a1-3)[Man(a1-6)]Man(b1-4)GlcNAc(b1-4)GlcNAc
# Summary of the method: as §1
# [26] = biological target: Gal(b1-4)GlcNAc(b1-2)[Gal(b1-4)GlcNAc(b1-6)]Man(a1-6)[GlcNAc(b1-4)][Gal(b1-4)GlcNAc(b1-2)Man(a1-3)]Man(b1-4)GlcNAc(b1-4)GlcNAc
# Summary of the method: as §1
# [27] = biological target: Gal(b1-4)GlcNAc(b1-3)Gal(b1-4)GlcNAc(b1-3)Gal(b1-4)GlcNAc(b1-3)Gal(b1-4)GlcNAc(b1-2)Man(a1-3)[Gal(b1-4)GlcNAc(b1-3)Gal(b1-4)GlcNAc(b1-3)Gal(b1-4)GlcNAc(b1-3)Gal(b1-4)GlcNAc(b1-2)Man(a1-6)]Man(b1-4)GlcNAc(b1-4)GlcNAc
# Summary of the method: as §1
# [28] = biological target: Gal(b1-4)GlcNAc(b1-3)Gal(b1-4)GlcNAc(b1-3)Gal(b1-4)GlcNAc(b1-3)Gal(b1-4)GlcNAc(b1-3)Gal(b1-4)GlcNAc(b1-2)Man(a1-3)[Gal(b1-4)GlcNAc(b1-3)Gal(b1-4)GlcNAc(b1-3)Gal(b1-4)GlcNAc(b1-3)Gal(b1-4)GlcNAc(b1-3)Gal(b1-4)GlcNAc(b1-2)Man(a1-6)]Man(b1-4)GlcNAc(b1-4)[Fuc(a1-6)]GlcNAc
# Summary of the method: as §1
# [29] = biological target: Gal(b1-4)GlcNAc(b1-3)GalNAc
# Summary of the method: as §1
# [30] = biological target: Gal3S(b1-4)GlcNAc
# Summary of the method: as §1
# [31] = biological target: Gal6S(b1-4)GlcNAc
# Summary of the method: as §1
# [32] = biological target: GalNAc(b1-4)GlcNAc
# Summary of the method: as §1
# [33] = biological target: GalNAc(b1-4)GlcNAc(b1-2)Man
# Summary of the method: as §1
# [34] = biological target: Glc(a1-6)Glc(a1-6)Glc(a1-6)Glc
# Summary of the method: as §1
# [35] = biological target: GlcA(b1-3)GlcNAc
# Summary of the method: as §1
# [36] = biological target: GlcNAc(b1-2)[GlcNAc(b1-4)]Man(a1-3)[GlcNAc(b1-4)][GlcNAc(b1-2)Man(a1-6)]Man(b1-4)GlcNAc(b1-4)GlcNAc
# Summary of the method: as §1
# [37] = biological target: GlcNAc(b1-2)[GlcNAc(b1-4)]Man(a1-3)[GlcNAc(b1-4)][GlcNAc(b1-2)[GlcNAc(b1-6)]Man(a1-6)]Man(b1-4)GlcNAc(b1-4)GlcNAc
# Summary of the method: as §1
# [38] = biological target: Kdn(a2-3)Gal(b1-4)[Fuc(a1-3)]GlcNAc
# Summary of the method: as §1
# [39] = biological target: Man(a1-2)Man(a1-2)Man(a1-3)Man
# Summary of the method: as §1
# [40] = biological target: Neu5Ac(a2-3)Gal(b1-3)[Fuc(a1-4)]GlcNAc(b1-3)Gal(b1-4)[Fuc(a1-3)]GlcNAc
# Summary of the method: as §1
# [41] = biological target: Neu5Ac(a2-3)Gal(b1-4)GlcNAc(b1-3)GalNAc
# Summary of the method: as §1
# [42] = biological target: Neu5Ac(a2-3)Gal(b1-4)[Fuc(a1-3)]GlcNAc(b1-6)[Gal(b1-3)]GalNAc
# Summary of the method: as §1
# [43] = biological target: Neu5Ac(a2-3)Gal6S(b1-4)GlcNAc
# Summary of the method: as §1
# [44] = biological target: Neu5Ac(a2-6)Gal(b1-4)GlcNAc
# Summary of the method: as §1
# [45] = biological target: Neu5Ac(a2-6)Gal(b1-4)GlcNAc(b1-3)Gal(b1-4)GlcNAc(b1-3)Gal(b1-4)GlcNAc(b1-2)Man(a1-3)[Neu5Ac(a2-6)Gal(b1-4)GlcNAc(b1-3)Gal(b1-4)GlcNAc(b1-3)Gal(b1-4)GlcNAc(b1-2)Man(a1-6)]GalNAc
# Summary of the method: as §1
# [46] = biological target: Neu5Ac(a2-6)Gal(b1-4)GlcNAc(b1-3)Gal(b1-4)GlcNAc(b1-3)[Neu5Ac(a2-6)Gal(b1-4)GlcNAc(b1-3)Gal(b1-4)GlcNAc(b1-6)]GalNAc
# Summary of the method: as §1
# [47] = biological target: Neu5Gc(a2-3)Gal(b1-3)GlcNAc
# Summary of the method: as §1
binder,measurement,setting,value
"CFEM-SCL (Saccharomyces cerevisiae), O13547 (protein) MRATTLLSSVVSLALLSKEVLATPPACLLACVAQVGKSSSTCDSLNQVTCYCEHENSAVKKCLDSICPNNDADAAYSAFKSSCSEQNASLGD",glycan array binding signal (z-score),[1],-0.173
same,glycan array binding signal (z-score),[2],-0.213
same,glycan array binding signal (z-score),[3],3.91
same,glycan array binding signal (z-score),[4],3.09
same,glycan array binding signal (z-score),[5],-0.235
same,glycan array binding signal (z-score),[6],-0.325
same,glycan array binding signal (z-score),[7],-0.207
same,glycan array binding signal (z-score),[8],-0.289
same,glycan array binding signal (z-score),[9],2.67
same,glycan array binding signal (z-score),[10],-0.151
same,glycan array binding signal (z-score),[11],-0.174
same,glycan array binding signal (z-score),[12],2.59
same,glycan array binding signal (z-score),[13],-0.014
same,glycan array binding signal (z-score),[14],0.636
same,glycan array binding signal (z-score),[15],-0.281
same,glycan array binding signal (z-score),[16],-0.238
same,glycan array binding signal (z-score),[17],0.077
same,glycan array binding signal (z-score),[18],4.26
same,glycan array binding signal (z-score),[19],2.99
same,glycan array binding signal (z-score),[20],3.86
same,glycan array binding signal (z-score),[21],14.5
same,glycan array binding signal (z-score),[22],11.1
same,glycan array binding signal (z-score),[23],2.46
same,glycan array binding signal (z-score),[24],3.63
same,glycan array binding signal (z-score),[25],-0.238
same,glycan array binding signal (z-score),[26],-0.19
same,glycan array binding signal (z-score),[27],-0.022
same,glycan array binding signal (z-score),[28],-0.165
same,glycan array binding signal (z-score),[29],-0.111
same,glycan array binding signal (z-score),[30],-0.261
same,glycan array binding signal (z-score),[31],-0.027
same,glycan array binding signal (z-score),[32],0.047
same,glycan array binding signal (z-score),[33],-0.281
same,glycan array binding signal (z-score),[34],-0.331
same,glycan array binding signal (z-score),[35],-0.277
same,glycan array binding signal (z-score),[36],-0.326
same,glycan array binding signal (z-score),[37],-0.303
same,glycan array binding signal (z-score),[38],-0.086
same,glycan array binding signal (z-score),[39],0.113
same,glycan array binding signal (z-score),[40],-0.234
same,glycan array binding signal (z-score),[41],-0.277
same,glycan array binding signal (z-score),[42],0.813
same,glycan array binding signal (z-score),[43],-0.311
same,glycan array binding signal (z-score),[44],-0.282
same,glycan array binding signal (z-score),[45],1.21
same,glycan array binding signal (z-score),[46],-0.146
same,glycan array binding signal (z-score),[47],-0.298
